# Data reported in the supplement of paper PMC6555819.
# How the values were obtained:
# Assay in all cases: PBM binding z-score (relative to random genomic background probes); higher = stronger binding; sequences stand for … in GC…GCGATTGACAGCGTAGAATGAAGG
# [1] = system: FXR:RXRa (NR concentration 270 nM, RXRa partner concentration 90 nM)
# How it was run: (§1)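 The probes on custom Agilent 4×180K protein-binding microarrays were double-stranded, with 34-nt variable regions bearing direct-repeat seeds, single-nucleotide variants, half-site ablations and random human genomic background sequences. Incubation lasted 1 h with ligand-free nuclear receptor dimers in PBS pH 7.4, 2% milk, 0.02% Triton X-100, 1 mM DTT, 0.2 mg/mL BSA and 0.4 mg/ml salmon testes DNA. Antibodies against each partner (one per run) detected bound dimers, and fluorescence scans were regression-normalized. Binding z-scores take the random background probes as reference.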
# [2] = system: LXRa:RXRa (NR concentration 270 nM, RXRa partner concentration 90 nM)
# How it was run: as §1
# [3] = system: LXRa homodimer (NR concentration 270 nM)
# How it was run: as §1
# [4] = system: LXRb homodimer (NR concentration 270 nM)
# How it was run: as §1
# [5] = system: PPARa:RXRa (NR concentration 270 nM, RXRa partner concentration 90 nM)
# How it was run: as §1
# [6] = system: PPARg:RXRa 270nM:90nM, anti-RXR (NR concentration 270 nM, RXRa partner concentration 90 nM)
# How it was run: as §1
# [7] = system: PPARg:RXRa 30nM:10nM, anti-RXR (NR concentration 30 nM, RXRa partner concentration 10 nM)
# How it was run: as §1
# [8] = system: PPARg:RXRa 90nM:30nM, anti-RXR (NR concentration 90 nM, RXRa partner concentration 30 nM)
# How it was run: as §1
# [9] = system: PPARg:RXRa DBDmut IVT, anti-RXR (DBD mutation: RXRa K156A/R161A, NR concentration 270 nM, RXRa partner concentration 90 nM)
# How it was run: as §1
# [10] = system: PPARg:RXRa (NR concentration 180 nM, RXRa partner concentration 90 nM)
# How it was run: as §1
Sequence,PBM binding z-score [1],PBM binding z-score [2],PBM binding z-score [3],PBM binding z-score [4],PBM binding z-score [5],PBM binding z-score [6],PBM binding z-score [7],PBM binding z-score [8],PBM binding z-score [9],PBM binding z-score [10]
GGAACGAGGGCAAAGTTCATAGCATCTGTCGACG,4.26,4.95,3.9,-0.156,6.24,9.67,9.74,10.7,4.19,
TCTTGTAGATCAACAGGAGGTTAATAAAGATCGA,0.0439,,-0.0218,-0.135,1.23,1.68,2.71,2.08,1.38,0.6
CCTGCTAGGTCAAAGGTCAGCTAAAGCAGCTCGC,7.56,6.38,2.52,1.05,,10.2,11.3,12.6,5.89,
CCTACTGGGCCAAAGGTGATTGATTCCAATGCTC,-0.0621,,-0.216,-0.106,4.5,7.96,7.6,8.66,5.69,8.87
GATATAGGGTCAGCTAGAGGCCAGAGTATGGAAA,5.03,,0.0568,-0.307,4.76,3.86,1.25,2.44,2.49,4.09
CAAACTAGGTCACAAAAGGTCAAAGTCGAATGAC,7.02,,7.78,3.46,6.35,8.38,6.97,8.43,8.13,10.1
CCGACGGGGGCAAAGGTTACCATACTCAGTACGA,5.52,5.02,0.667,5.6,,9.24,8.76,10.4,2.71,10
CGTCCAAGGTCATATGAGGTCAGTGAAGACAGAT,7.7,,6.17,2.22,5.65,5.72,2.34,4.36,3.46,4.87
CGTCCAAGGTCAAAGGTCAATGAAGAGATGACGG,8.53,7.3,4.31,2.18,,9.12,8.3,9.78,3.66,10.8
TCTTGTAGATCAATAGAAGTTAAGAAAGTGCGCT,0.718,,-0.154,0.0744,0.693,1.83,3.04,2.6,1.85,-5.78e-05
ACTAGTTGGTCAGCTGAGGTCACACCCAATTCGG,2.83,,2.07,0.443,3.46,2.06,0.239,1.19,1.35,1.54
ATATGTAGTTTATCGGGTCATTCAGTTTGCGCAT,2.53,,3.41,0.952,3.2,2.34,0.761,1.64,2.99,1.86
TAGCCTAGGTCATGCGGGCCAATATAGTGTCGGC,4.22,,0.473,-0.31,3.53,2.44,0.146,1.26,1.58,2.39
CGTCAAAGTTCAACTAAGGTTACGTAAAGCACGC,7.19,,6.3,2.31,5.63,5.55,2.42,4.33,0.789,5.53
CCTTACGGGTCACTCCAGGTCATAGCATCGGAGT,5.36,,7.03,0.548,4.91,4.54,1.86,3.2,2.73,4.38
TGTCAATGTTCAAAGGTAACGTAAGTATCCACAC,0.202,,-0.216,0.283,1.3,3.47,1.61,3.32,-0.214,2.34
TAGCCTAGGTCATGGGCCAGTGTACCACGCGAAC,4.82,,0.0441,-0.0634,4.38,3.87,1.39,2.66,1.74,4.13
ATATGTAGGTTGGGGTCATTCAGAAAGTAGGGAA,5.99,5.41,2.32,4.74,6.11,6.09,3.16,5.4,3.81,7.05
TCTAGTTGGTCAAAGGTCACGCACTCGAAATGCG,6.9,6.16,4.78,1.9,,10.2,12.6,12.2,3.84,12
CGTCCAAGGTCATAGGAGGTCAATGAAGACAGAT,7.84,7.73,6.78,1.44,,6.13,2.88,5.04,3,5.9
TAGCCTAGGTCGTTCAGGGGCCAGTATAGAAAGC,0.616,,-0.424,0.206,0.74,0.17,-0.575,-0.218,-0.258,-0.0601
CCTCGGAGGACAACAGGAGGTCATAGCTGCCAGA,2.31,,4.2,-0.0136,3.13,1.16,0.00805,0.459,0.281,0.961
ATATGTAGGTCAAGGGTCATTCAGGTTGGTTCGC,7.27,6.25,5.58,2.07,,10.5,11.7,11.7,8.58,
TCGTGTAGGTTACGGGGGCATTCAGGGATGAAGA,3.84,3.76,1.21,,,6.17,4.82,5.8,5.22,6.02
ATATGTAGGTTAGGGGTCATTCAGGTTGGTTCGC,6.13,5.98,4.58,3.55,,9.8,10.2,11,7.09,11.4
AATACAGGGTCATCGTAGGTCAGAGTACGCACAG,7.7,,5.76,1.95,6.23,6.38,3.55,5.23,3.26,7.46
CCGAATAGGTTACGAGGGGGCATTCAGTGCGAAT,3.52,7.98,2.43,,,3.71,2,2.62,2.73,2.08

Sequence,PBM binding z-score [1],PBM binding z-score [2],PBM binding z-score [3],PBM binding z-score [4],PBM binding z-score [5],PBM binding z-score [6],PBM binding z-score [7],PBM binding z-score [8],PBM binding z-score [9],PBM binding z-score [10]
AGTCAAAGTTCATCTAGGTAACATAAGATATGCT,6.39,,5.61,2.08,5.11,6.54,3.85,5.76,1.1,6.9
CCTAGTTGGTCAAGGTCACACCCGCTATAGGTAC,3.45,,2.19,1.02,3.85,3.27,1.13,2.4,2.17,2.92
ACTTACGGGTCAACGAGGTCATAGCACGCGTATA,7.21,6.34,3.72,1.13,,6.81,3.78,5.73,4.12,6.76
CTATGTAGGTCAAGGGGGTCATTCAGTTTGAAAG,7.19,5.9,4.49,,,9.27,8.54,10.3,8.6,
CGTCCAAGGTCTAGGTCAGTGAAAGAGACTCGAA,0.449,0.249,-0.0366,-0.741,,0.357,-0.506,-0.014,0.895,-0.0446
CTATGTAGGTTAGGGGGGTCATTCAGTTTGAAAG,5.78,5.66,3.89,,,7,5.35,7.07,6.54,9.03
TCGAGTAGGTCACGGGGGCATTCAGGGATGAAGA,6.7,5.3,1.07,,,7.99,5.9,7.7,6.73,9.41
CTATGTGGGTTAAGGGGGTCATTCAGTTTGAAAG,5.61,5.47,3.82,,,7.71,5.51,7.71,7.57,8.76
ATATGTAGGTTAAAGGTCATTCAGGTTGGTTCGC,7.3,6.58,6.86,2.72,,11,13.3,13.6,8.31,
CTATGTAGGTTACGGGGGTCATTCAGTTTGAAAG,5.4,5.54,2.93,,,7.81,5.47,7.92,7.41,9.31
ATCGAAAGGTCGAAGGTGAGCATACCCACCCGAA,4.19,,0.288,0.758,5.01,5.08,2.36,4.36,0.147,5.08
ATCAAAAGGTCGAGGTGAGTATAGAGAAAGGGAA,4.62,4.01,0.533,1.32,4.75,3.94,1.51,2.81,0.945,3.37
TATACAAGGTCAAAGGCCAGAGTACGAATGTCGA,7.51,,6.08,4.21,6.24,7.39,5.48,7.66,2.91,8.52
CCTTACGGGTCAAGGTTATAGCCCGGGTGGTACG,5.51,,0.231,-0.334,,4.86,1.37,3.74,1.8,4.06
CAAACTAGTTCAAGAGGTCAAAGTCCGCTTCCCG,5.96,,8.11,2.39,5.38,5.47,2.85,4.8,2.43,3.84
TATCAAAGTTCAAAGGTAACGTAAGTATCCACAC,6.87,,6.56,3.08,,6.03,3.65,5.24,0.181,6.12
GTTACAGGGTCAAGGCCAGAGTACGCGTATTGAT,6.43,,0.317,0.463,5.59,5.66,2.09,4.49,3.09,5.4
AATACAGGGTGACTAGGCCAGAGTAGGTACGAAT,0.201,,0.00715,-0.0758,1.7,2.06,0.461,1.08,2.23,2.6
TACCCTAGGTCATGGGCCAGTATACCACGCGAAC,5.02,,6.35,2.13,4.51,4.25,1.59,3.13,1.55,4.58
CAAAATAGGTCACCGGAAGGTCAAAGTCCGCATG,7.48,,5.46,1.73,6.51,7.64,6.2,7.69,7.95,9.14
TCTAGTTGGTCTAAGGTCACACACTCGAAATGCG,4.14,,2.63,1.6,4.7,6.51,5.71,6.57,2.2,5.15
ATATGTAGGATAGCTGGGGTCATTCAGACTAGGC,3.09,,1.63,1.33,4.6,3.01,1.01,2.38,3.17,2.42
CGTCCAAAGTCAAAGGTCAGTGAAGAGATGACGG,3.96,,1.31,0.637,,5.88,3.89,5.37,0.242,5.73
CCTACTGGGCCATTCAGAGGGCATTGATCATATG,-0.338,,0.468,-0.759,0.726,0.565,-0.432,-0.127,4.54,0.602
ATATGTAGGTTAGCTGAGGTCATTCAGACTAGGC,5.29,,6.24,1.12,4.55,4.91,2.35,4.11,6.93,5.21
TACCCTAGGTCATTGGGCCAGTATAGTACGCATC,4.66,,8.18,3.83,,4.04,1.23,2.96,3.2,4.27
